Measurements from PubChem BioAssay (EPA / NIEHS).
Results filed as inconclusive are left out. Calls of active or inactive are those of the source. Rule for the calls, unless noted: active = hit-call score of the fitted dose curve at least 0.9, where 1 is the maximum; inactive = score below 0.9.

Key:
[1] = UKN4_HCS_LUHMES_neurite_outgrowth: University of Konstanz (UKN) Leist Lab Neurite Outgrowth Assay in human LUHMES cells (UKN4) (AID 2284206); conditions: actives raise or lower the signal
How it was run: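 Neurite area in dopaminergic-model LUHMES neurons is measured by high-content imaging of calcein-AM after 24 h treatment starting shortly after day-2 replating; Hoechst staining tracks viability.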

[2] = IUF_NPC1b_proliferation_BrdU_72hr: Leibniz Research Institute for Environmental Medicine (IUF) 72-hour Neural Progenitor Cell Bromodeoxyuridine (BrdU) Proliferation Assay (NPC1b) (AID 2284207)
How it was run: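 Luminescent BrdU ELISA measured DNA synthesis during the last 16 h of a 72 h exposure of primary human neural progenitor spheres grown with EGF and FGF. Signal was fitted relative to DMSO controls.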

[3] = IUF_NPC1a_proliferation_area_72hr: Leibniz Research Institute for Environmental Medicine (IUF) 72-hour Neural Progenitor Cell Proliferation Area Assay (NPC1a) (AID 2284208)
How it was run: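 Single 0.25–0.35 mm human fetal neural progenitor spheres in proliferation medium with EGF and FGF, exposed 72 h from plating without renewal at 37C, pH 7.2-7.6. Sphere area growth measured by automated phase-contrast imaging, relative to DMSO.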

[4] = IUF_NPC1_viability_72hr: Viability Assessment at 72 hours in the Leibniz Research Institute for Environmental Medicine (IUF) Neural Progenitor Cell Proliferation Assay (NPC1) (AID 2284209)
How it was run: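 Three-day continuous exposure of human neural progenitor spheres under EGF/FGF-driven proliferation; cell viability scored by alamar blue signal versus DMSO.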

[5] = CCTE_Mundy_HCI_Cortical_Synap_Neur_Matur_NeuriteSpotCountPerNeuriteLength: CCTE's Synaptogenesis and Neurite Maturation Assay in rat cortical cells for Neurite Spot Count per Neurite Length, Mundy Lab (AID 2284210)
How it was run: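 Read-out: synaptophysin puncta counted along MAP2-stained neurites, normalised to neurite length, by automated high-content imaging. Rat cortical cells; AraC DIV 5; chemical dosing DIV 7; termination DIV 12. DMSO baseline.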

[6] = CCTE_Mundy_HCI_Cortical_Synap_Neur_Matur_BPCount: CCTE's Synaptogenesis and Neurite Maturation Assay in rat cortical cells for Branch Point Count, Mundy Lab (AID 2284211)
How it was run: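 In this multiplexed morphology assay, cortical cells from rat receive chemicals at DIV 7 and are fixed at DIV 12, then immunostained and imaged; branch points are counted, with DMSO as baseline.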

[7] = CCTE_Mundy_HCI_Cortical_NOG_NeuriteLength: CCTE's Neurite Outgrowth Assay in rat cortical cells for Neurite Length, Mundy Lab (AID 2284213);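 for AC50: neurites imaged about 48 to 50 h after chemical exposure began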
How it was run: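 First, rat primary cortical cells were plated and, 2 h later, given test chemical as a 1/10 dilution. Finally, βIII-tubulin immunostaining enabled automated imaging of neurite length.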

[8] = CCTE_Mundy_HCI_Cortical_Synap_Neur_Matur_NeuriteLength: CCTE's Synaptogenesis and Neurite Maturation Assay in rat cortical cells for Neurite Length, Mundy Lab (AID 2284214)
How it was run: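 DMSO-normalised neurite length, from high-content imaging of anti-MAP2-stained rat cortical cells fixed at DIV 12. Glia were suppressed with AraC (DIV 5) before chemical exposure from DIV 7.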

[9] = CCTE_Mundy_HCI_Cortical_Synap_Neur_Matur_NeuriteSpotCountPerNeuron: CCTE's Synaptogenesis and Neurite Maturation Assay in rat cortical cells for Neurite Spot Count per Neuron Count, Mundy Lab (AID 2284215)
How it was run: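 Rat primary cortical cultures given AraC at DIV 5, dosed from DIV 7 to DIV 12 with media change. Fixed, stained for MAP2, synaptophysin and Hoechst; neurite-associated synaptophysin puncta per neuron quantified by high-content imaging versus DMSO.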

[10] = CCTE_Mundy_HCI_Cortical_Synap_Neur_Matur_SynapseCount: CCTE's Synaptogenesis and Neurite Maturation Assay in rat cortical cells for Synapse Count, Mundy Lab (AID 2284218)
How it was run: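 Endpoint: synapses/neuron by HCI (synaptophysin puncta on MAP2-labelled neurites, Hoechst nuclei). Rat primary cortical cells, AraC DIV 5, dosed DIV 7, fixed DIV 12; DMSO negative control.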

[11] = CCTE_Mundy_HCI_hN2_NOG_NeuriteCount: CCTE's Neurite Outgrowth Assay in human hN2 cells for Neurite Count, Mundy Lab (AID 2284219; active = hit-call score of the fitted dose curve at least 0.9, where 1 is the maximum)
How it was run: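 In this morphology assay, hNP1-derived neurons received test chemical 2 h post-plating and were fixed two days later in warm paraformaldehyde/sucrose containing Hoechst 33342. Neurites, labelled by rabbit anti-βIII-tubulin (1:800) and Alexa Fluor-488 (1:500), were counted automatically.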

[12] = CCTE_Mundy_HCI_hN2_NOG_NeuriteLength: CCTE's Neurite Outgrowth Assay in human hN2 cells for Neurite Length, Mundy Lab (AID 2284220; active = hit-call score of the fitted dose curve at least 0.9, where 1 is the maximum)
How it was run: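 Read-out is neurite length from high-content imaging of βIII-tubulin/Alexa Fluor-488-labelled neurons, referenced to DMSO controls.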

[13] = CCTE_Mundy_HCI_hN2_NOG_NeuronCount: CCTE's Neurite Outgrowth Assay in human hN2 cells for Neuron Count, Mundy Lab (AID 2284221; active = hit-call score of the fitted dose curve at least 0.9, where 1 is the maximum)
How it was run: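 Read-out is the number of betaIII-tubulin-positive neurons imaged by automated high-content analysis, with DMSO as negative control.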

[14] = CCTE_Mundy_HCI_Cortical_Synap_Neur_Matur_NeuriteCount: CCTE's Synaptogenesis and Neurite Maturation Assay in rat cortical cells for Neurite Count, Mundy Lab (AID 2284222)
How it was run: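 In this multiplexed morphology readout, rat primary cortical neurons are fixed at DIV 12 following dosing at DIV 7 and stained for MAP2, synaptophysin and nuclei. High-content image analysis yields neurite count.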

[15] = CCTE_Mundy_HCI_Cortical_Synap_Neur_Matur_CellBodySpotCount: CCTE's Synaptogenesis and Neurite Maturation Assay in rat cortical cells for Cell Body Spot Count, Mundy Lab (AID 2284223)
How it was run: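 Primary rat cortical cultures, AraC added at DIV 5; dosed DIV 7 through DIV 12 […]. Fixed, stained for MAP2 and synaptophysin with Hoechst; cell body-associated synaptophysin puncta per neuron counted by high-content imaging, loss vs DMSO.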

[16] = CCTE_Mundy_HCI_hNP1_Pro_ResponderAvgInten: CCTE's Proliferation Assay in human neuroprogenitor cells, Mundy Lab (AID 2284224; active = hit-call score of the fitted dose curve at least 0.9, where 1 is the maximum;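 note: human neural progenitor cells hNP1 derived from WA09 embryonic stem cells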)
How it was run: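 Proliferation read as average intensity of BrdU-positive cells, imaged at 26.25 h post-dosing: chemical exposure started after 40–44 h culture, BrdU during final 4 h, paraformaldehyde fixation. Positive-direction fit relative to DMSO.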

[17] = UKN2_HCS_IMR90_cell_viability: Viability Assessment in the University of Konstanz (UKN) Leist Lab Neural Crest Cell Migration Assay in human induced IMR90 Pluripotent Stem Cells (UKN2) (AID 2284233);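 note: cells exposed to compound for 24 h after a 24 h migration phase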
How it was run: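 Viability read as calcein-AM fluorescence by high-content imaging, Hoechst co-stain, 30 min. Human iPSC (IMR90) neural crest cells had migrated 24 h into stopper-defined gaps before 24 h chemical exposure. Fitted bidirectionally relative to DMSO.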

[18] = UKN4_HCS_LUHMES_cell_viability: Viability Assessment in the University of Konstanz (UKN) Leist Lab Neurite Outgrowth Assay in human LUHMES cells (UKN4) (AID 2284232)
How it was run: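 Measured in replated, 2-day-differentiated LUHMES cells treated 24 h; stained 30 min with H-33342 and calcein-AM before high-content imaging.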

[19] = TAMU_PeakParms_SingleDonor1434_Chronotropy: Texas A&M University (TAMU) 1.5-hr Human Induced Pluripotent Stem Cell (iPSC)-derived Cardiomyocytes Calcium (Ca+2) Flux Assay for Cardiotoxicity: Chronotropy (changes in peak frequency) (AID 2284217); conditions: actives raise or lower the signal
How it was run: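 Using fluorescent Ca2+ flux, average beats per second are measured in human iPSC-derived cardiomyocytes treated 90 min (0.5% DMSO vehicle, 0.2–100 uM). Non-beating data points are removed; activity is modeled in both directions relative to DMSO controls.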

[20] = CCTE_Mundy_HCI_Cortical_NOG_NeuriteCount: CCTE's Neurite Outgrowth Assay in rat cortical cells for Neurite Count, Mundy Lab (AID 2284212);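 note: cells fixed about two days after chemical exposure began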
How it was run: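 Rat cortical primary cells; compound added 2 h post-plating, 1/10 dilution of working solution. Anti-betaIII-tubulin/AF488 ICC; ArrayScan neurite count vs DMSO.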

Measured: AC50

CN(C)CCCN1c2ccccc2Sc2ccc(Cl)cc21
inactive: [15] | [16]
active: [1] 6.73 µM | [2] 4.53 µM | [3] 11.8 µM | [4] 18.8 µM | [5] 28.4 µM | [6] 12.8 µM | [7] 10.7 µM | [8] 12.8 µM | [9] 11.8 µM | [10] 11.8 µM | [11] 11 µM | [12] 14.3 µM | [13] 9.61 µM | [14] 21.1 µM | [17] 14.3 µM

O=C1NC(=O)C(c2ccccc2)(c2ccccc2)N1
inactive: [1] | [2] | [3] | [4] | [5] | [7] | [8] | [9] | [10] | [11] | [12] | [13] | [15] | [18] | [17]

CCc1nc(N)nc(N)c1-c1ccc(Cl)cc1
inactive: [19]

OCC(O)CO
inactive: [1] | [2] | [3] | [4] | [5] | [6] | [20] | [7] | [8] | [9] | [10] | [14] | [15] | [16] | [18]

Nc1nc(=S)c2[nH]cnc2[nH]1
active: [19] 89.6 µM

Cc1occc(=O)c1O
inactive: [19]

CC(=O)CC(c1ccccc1)c1c(O)c2ccccc2oc1=O (stereo not given)
inactive: [2] | [3] | [4] | [5] | [6] | [20] | [7] | [8] | [9] | [10] | [14] | [15] | [16]

O=C(O)CC(O)(CC(=O)O)C(=O)O
inactive: [19]

COC(=O)[C@H]1[C@H]2C[C@@H]3c4[nH]c5cc(OC)ccc5c4CCN3C[C@H]2C[C@@H](OC(=O)c2cc(OC)c(OC)c(OC)c2)[C@@H]1OC
inactive: [19]
